From PubChem BioAssay
Sampled rows, rich in hits. Any-hit rate of the full collection: about 8.8%.
HTT ATP protect: cytoprotection in Huntington HTT-Q103 PC12 cell model; PC12 HTT-Q103 induced, cytoprotection, ATP luminescence, 40 h; 230,000 tested, 0.14% active; Potency, µM (titrated, usually from 56.4 µM), for inactives: cytoprotection (ATP increase), usual class: activators; AID 1471; further: % of control where 0% means no effect; nearly all actives have a fitted effect of over 45% in size
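PC12 cells stably carrying ecdysone-inducible Htt exon 1 (Q103)–GFP were induced with 100 nM tebufenozide (final) alongside library compounds in a dose series. Cytoprotection was scored as retained ATP by ATPlite luminescence.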
HttQ103 aggreg: reduces HttQ103-GFP aggregates in PC12 cells. 220,000 tested, 1.1% active. PC12 HttQ103-GFP aggregates, Acumen cytometry, 40 h. Potency, µM (top dose mostly 46.1 µM), for inactives: top-dose activity change, negative = inhibition, hits mostly inhibitors; further: on the % scale 0 is the no-effect control and ±100 the full control effect; nearly all actives have a fitted effect of over 60% in size
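Inducible Q103 Huntingtin exon 1–GFP PC12 line, 1500 cells/well in phenol red free DMEM with 5% equine and 5% calf serum. Tebufenozide 100 nM induced expression; compounds titrated; aggregates quantified by cytometry.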
Lamin A splicing: LMNA splicing modulation; HeLa LMNA splicing GFP/RFP minigene ratio, 48 h; Potency, µM (series often up to 46.1 µM), without a hit: at the highest dose ratio change, negative = inhibition, usual class: inhibitors; 200,000 tested, 0.01% active; active means well fitted inhibition curve with a large enough effect in the signal ratio, with a control signal flat, not every such curve was filed as active; inconclusive means small, poorly fitted or top-dose-only effect, or effect the other way, or a change in a side signal; the % refers to the signal ratio; further: on the % scale 0 is the no-effect control and ±100 the full control effect
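Read-out is the ratio of GFP to DsRed2 object intensity, acquired by 488 nm laser-scanning cytometry on HeLa lamin A-EGFP minigene reporter cells. Compound incubation 48 hrs at 37 °C in Opti-MEM with 2% FBS; DMSO 0.5% final.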
ALDH1A1 inh: blocks purified human ALDH1A1 activity | P00352 | Purified ALDH1A1, NADH fluorescence, propionaldehyde substrate | Potency, µM (doses to about 75.3 µM), inactives show at the top dose activity, negative = inhibition, actives largely listed as inhibitors | 220,000 tested, 7.3% active | AID 1030; active means well fitted inhibition curve with a large enough effect, not every such curve was filed as active; inconclusive means small, poorly fitted or top-dose-only effect, or another doubt; inactive means no such curve, though single readings can be large or run the other way;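 further: plate controls were no enzyme wells and a reference inhibitor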
Target sequence (P00352 whole entry, looked up): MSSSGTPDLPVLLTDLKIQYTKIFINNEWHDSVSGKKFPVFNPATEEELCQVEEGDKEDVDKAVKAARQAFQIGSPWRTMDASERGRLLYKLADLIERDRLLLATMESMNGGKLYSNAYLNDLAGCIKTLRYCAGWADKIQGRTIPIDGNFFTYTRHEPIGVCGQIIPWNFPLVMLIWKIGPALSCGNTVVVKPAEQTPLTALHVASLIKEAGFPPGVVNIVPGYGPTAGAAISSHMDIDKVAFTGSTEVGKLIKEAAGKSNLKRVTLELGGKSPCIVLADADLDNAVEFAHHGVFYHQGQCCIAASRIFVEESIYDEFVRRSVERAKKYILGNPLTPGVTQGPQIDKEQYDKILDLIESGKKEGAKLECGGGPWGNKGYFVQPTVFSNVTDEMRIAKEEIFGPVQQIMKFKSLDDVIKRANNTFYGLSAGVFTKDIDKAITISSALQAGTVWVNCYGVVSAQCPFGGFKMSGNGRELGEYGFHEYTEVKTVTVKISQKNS
HPGD inh: inhibitors of human 15-hydroxyprostaglandin dehydrogenase (HPGD) | Potency, µM, inactives show top-dose activity change, negative = inhibition, most hits filed as inhibitors | P15428 | 150,000 tested, 4.3% active | purified HPGD, NADH fluorescence kinetic, PGE2 substrate; active means well fitted inhibition curve with a large enough effect, not every such curve was filed as active; inconclusive means small, poorly fitted or top-dose-only effect, or another doubt; inactive means no such curve, though single readings can be large or run the other way; further: on the % scale 0 is the no-effect control and ±100 the full control effect
Target sequence (P15428 whole entry, looked up): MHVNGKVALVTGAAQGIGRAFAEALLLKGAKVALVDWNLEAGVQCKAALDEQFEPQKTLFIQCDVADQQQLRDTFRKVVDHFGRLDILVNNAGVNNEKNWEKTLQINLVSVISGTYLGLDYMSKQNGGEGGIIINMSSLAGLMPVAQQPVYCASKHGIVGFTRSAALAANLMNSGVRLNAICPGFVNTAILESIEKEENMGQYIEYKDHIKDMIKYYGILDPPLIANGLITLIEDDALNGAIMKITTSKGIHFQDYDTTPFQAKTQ
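20 nM HPGD preincubated 15 min at room temperature with compound in 50 mM Tris-HCl pH 8, 0.01% Tween 20. Started with 1 mM NAD+ and 30 uM prostaglandin E2; NADH fluorescence (360/450 nm) read 5 times over 30-s intervals, last minus first.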
Active calls of the source: *; [ ] = remark or other dose. Unless noted, the call rests on the fitted dose curve; in most records, active means well fitted curve in the direction sought with a large enough effect; inconclusive means small, poorly fitted or top-dose-only effect, or another doubt; inactive means no such curve, though single readings can be large; an effect the other way counts as inactive or inconclusive. Potency means the concentration at half of the fitted maximal effect.

What do the screens show for `Cc1ccc(CSCC(=O)NCc2cccs2)cc1`?
HTT ATP protect: -29.1%; HttQ103 aggreg: 5.3%; ALDH1A1 inh: 9.3%

How did O=C(N/N=C/c1coc2ccccc2c1=O)c1ccccc1Br do in these assays?
HttQ103 aggreg: inconclusive; Lamin A splicing: -3.4%; ALDH1A1 inh: 4.47µM*; HPGD inh: -29.1%

How did COCCSc1ccccc1C(=O)Nc1ccc(Cl)cc1 do in these assays?
HTT ATP protect: -29.5%; HttQ103 aggreg: 9.8%; Lamin A splicing: 11.7%[46 µM]; ALDH1A1 inh: -6.9%

Results for O=C(COc1ccc(S(=O)(=O)N2CCCC2)cc1Cl)NCc1ccc2c(c1)OCO2 ?
HTT ATP protect: 7.4%; HttQ103 aggreg: 10.7%; Lamin A splicing: -13.0%; ALDH1A1 inh: 5.01µM*; HPGD inh: -16.0%

How did COc1ccc2c(c1)C(c1cc(OC)c(OC)c(OC)c1)CC(=O)O2 (configuration not stated) do in these assays?
HTT ATP protect: -29.4%; ALDH1A1 inh: 8.4%; HPGD inh: -3.1%

Results for COc1cc(C(=O)NCCc2ccc3c(c2)OCCO3)ccc1OCC(=O)N1CCOCC1 ?
HTT ATP protect: -34.3%; HttQ103 aggreg: 14.4%; Lamin A splicing: 13.0%; ALDH1A1 inh: 22.4µM*; HPGD inh: -29.4%

How did COc1cccc(CNC(=O)CCCn2c(=O)c3cccn3c3ccc(F)cc32)c1OC do in these assays?
Lamin A splicing: 8.8%[46 µM]

What do the screens show for `O=C(Cc1cccs1)NCCCc1ccccc1`?
HTT ATP protect: 5.1%[10 µM]; HttQ103 aggreg: -1.6%[9.22 µM]; Lamin A splicing: inconclusive; ALDH1A1 inh: 10.7%

What do the screens show for `CCc1ccccc1NC(=O)CN1C(=O)c2cccnc2Sc2ccccc21`?
Lamin A splicing: -5.5%[46 µM]

What do the screens show for `COc1ccc(/C=C(\C#N)C(=O)NCCc2ccccc2)cc1OCc1ccccc1`?
HTT ATP protect: -11.3%[10 µM]; HttQ103 aggreg: 8.8%; Lamin A splicing: inconclusive; ALDH1A1 inh: inconclusive; HPGD inh: inconclusive

What do the screens show for `CCOC(=O)c1c(NC(=O)c2ccco2)sc2c1CCCC2`?
HTT ATP protect: 2.7%; HttQ103 aggreg: 5.7%; Lamin A splicing: 5.1%; ALDH1A1 inh: inconclusive; HPGD inh: inconclusive

Results for Cc1ccc(CCNC(=O)c2c3c(nc4ccccc24)C(=O)N(C2CCCCC2)C3)cc1 ?
Lamin A splicing: -7.0%[46 µM]

Results for Cc1ccc(C(=O)c2coc3cc([N+](=O)[O-])c(O)c([N+](=O)[O-])c23)cc1 ?
HTT ATP protect: 5.6%[1.9 µM]; HttQ103 aggreg: 1.7%; Lamin A splicing: inconclusive; ALDH1A1 inh: inconclusive; HPGD inh: 14.1µM*

How did COc1ccc(OC)c(NC=C2C(=O)OC(C)(C)OC2=O)c1 do in these assays?
HTT ATP protect: 27.8%; HttQ103 aggreg: 10.4%; Lamin A splicing: -9.1%; ALDH1A1 inh: 0.178µM*; HPGD inh: -17.6%

Results for COc1ccccc1CNC(=O)c1nn(-c2ccc(C)cc2)c(=O)c2c1c1ccccc1n2C ?
HTT ATP protect: -25.2%; HttQ103 aggreg: 19.2%; Lamin A splicing: -4.8%; ALDH1A1 inh: inconclusive; HPGD inh: inconclusive

How did Cc1cc(/C=C2\SC(=S)N(Cc3ccco3)C2=O)c(C)n1-c1ccccc1 do in these assays?
HttQ103 aggreg: 11.9%; Lamin A splicing: inconclusive; ALDH1A1 inh: 0.0891µM*; HPGD inh: inconclusive

How did O=C(Nc1cc(Cl)ccc1Cl)c1cc(S(=O)(=O)N2CCc3ccccc3C2)ccc1F do in these assays?
Lamin A splicing: 21.1%[46 µM]

How did COc1ccc(C)cc1NS(=O)(=O)c1cccc2nonc12 do in these assays?
HTT ATP protect: 6.8%; HttQ103 aggreg: -0.4%; Lamin A splicing: -11.4%; ALDH1A1 inh: 14.1µM*; HPGD inh: -13.5%

Results for Cc1ccc(C)c(NC(=O)C(c2ccccc2)N2CCOCC2)c1 (configuration not stated) ?
HTT ATP protect: 11.2%; HttQ103 aggreg: -4.2%; ALDH1A1 inh: 15.8µM*

How did COc1cccc(Cn2c(=O)n(CC3CCC(C(=O)N4CCOCC4)CC3)c(=O)c3sccc32)c1 (configuration not stated) do in these assays?
Lamin A splicing: -4.1%[46 µM]

How did O=[N+]([O-])c1ccc(Nc2nc(Cl)nc(NCCO)n2)cc1 do in these assays?
HTT ATP protect: -19.2%; HttQ103 aggreg: 8.6%; ALDH1A1 inh: 2.7%

What do the screens show for `CC12CC[C@@](C(=O)O)(C(=O)C1=O)C2(C)C`?
HTT ATP protect: -22.6%; ALDH1A1 inh: -0.2%; HPGD inh: -0.2%

Results for CC(C)C[C@H](NC(=O)[C@H](CCC(N)=O)NC(=O)[C@H](CCCCN)NC(=O)[C@H](CCC(N)=O)NC(=O)[C@@H](N)CCC(=O)O)C(=O)N[C@@H](CCC(N)=O)C(=O)O ?
HTT ATP protect: -26.9%; ALDH1A1 inh: 6.3%

How did Nc1nc(SCc2ccccc2)[nH]c(=O)c1-c1ccccc1 do in these assays?
HTT ATP protect: -3.0%; HttQ103 aggreg: inconclusive; Lamin A splicing: -18.3%; ALDH1A1 inh: 14.1µM*; HPGD inh: -8.9%

Results for CCCCN(CC)C(=O)CN1C(=O)c2ccccc2C1=O ?
HTT ATP protect: -8.0%; HttQ103 aggreg: -24.5%; Lamin A splicing: 11.8%; ALDH1A1 inh: -6.7%; HPGD inh: -0.8%

How did c1cncc(-c2nc(N3CCOCC3)c3ccccc3n2)c1 do in these assays?
HTT ATP protect: -7.2%; HttQ103 aggreg: 0.891µM*; Lamin A splicing: -18.2%; ALDH1A1 inh: inconclusive; HPGD inh: -30.0%

How did O=C1/C(=C/c2ccco2)SC(=S)N1C1CCS(=O)(=O)C1 (configuration not stated) do in these assays?
HTT ATP protect: -98.1%[10 µM]; HttQ103 aggreg: 4.47µM*; Lamin A splicing: inconclusive; ALDH1A1 inh: 8.91µM*

Results for COc1cc(OC)c2c(=O)c(-c3ccccc3)c(C)oc2c1OC ?
Lamin A splicing: -5.0%; ALDH1A1 inh: 14.1µM*; HPGD inh: -1.3%

How did COc1ccc(C2CC(=O)N3CN(c4ccc(C)c(Cl)c4)CSC3=C2C#N)cc1OC (configuration not stated) do in these assays?
HTT ATP protect: -17.3%; HttQ103 aggreg: 19.6%; Lamin A splicing: -16.5%; ALDH1A1 inh: 7.94µM*; HPGD inh: inconclusive

Results for N#Cc1cccc(N=c2ssnc2Cl)c1 ?
HTT ATP protect: 7.7%[10 µM]; HttQ103 aggreg: -7.6%; Lamin A splicing: inconclusive; ALDH1A1 inh: 1.26µM*

What do the screens show for `O=C(CN1CCN(c2ccccc2)CC1)Nc1ccc2c(c1)OCCO2`?
HTT ATP protect: -12.3%[10 µM]; HttQ103 aggreg: 29.9%; Lamin A splicing: 19.3%[46 µM]; ALDH1A1 inh: 8.7%

How did NC(=O)C[C@@H]1N[C@]2(C(=O)Nc3ccccc32)[C@@H]2C(=O)N(c3cc(C(F)(F)F)ccc3Cl)C(=O)[C@H]12 do in these assays?
HTT ATP protect: 9.1%; HttQ103 aggreg: 6.5%; Lamin A splicing: -3.6%; ALDH1A1 inh: -1.5%; HPGD inh: -5.4%

What do the screens show for `COc1ccc(CC(=O)Nc2ccc(-c3nnc(-c4ccccc4)o3)cc2)cc1OC`?
HTT ATP protect: 18.4%[10 µM]; HttQ103 aggreg: 2.1%; Lamin A splicing: 1.7%; ALDH1A1 inh: 3.55µM*; HPGD inh: inconclusive
